# Bioassay records from PubChem.
# HCV inh: inhibitors of hepatitis C virus infection; Huh7.5.1 HCVcc-Cre infection, luciferase reporter, 44 h; 3.4% of 340,000 active; Potency, µM (titrated, usually from 41.8 µM), without a hit: at the highest dose activity change, negative = inhibition, usual class: inhibitors; AID 651820; further: potency means the concentration at half of the fitted maximal effect; on the % scale 0 is the no-effect control and ±100 the full control effect
#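 Whole-lifecycle infectious HCVcc-Cre system; cells 1,000/well, compound then virus (~0.5 moi) added 4 h after plating, 44 h culture. Luciferase read 15 sec following 15 min substrate incubation, room temp.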
# Shiga inhibitor: blocks Shiga toxin action in Vero cells; AID 2315; Vero cells, Shiga toxin protein synthesis inhibition reporter; inhibition, % at 38.7 µM; 9.2% of 290,000 active; in the data active means inhibition mostly above about 28%, no sharp cut-off; inactive means mostly below about 43%; further: 0% is about no effect
# AMA1 RON2 block: inhibitors of Plasmodium falciparum AMA1-RON2 interaction; AID 720542; 0.2% of 360,000 active; AlphaScreen AMA1-biotinylated RON2 peptide binding; Potency, µM (series often up to 58.2 µM), inactives show at the top dose activity change, negative = inhibition, most hits filed as inhibitors;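 further: potency means the concentration at half of the fitted maximal effect; 0% = vehicle wells and -100% = peptide control; nearly all actives have a fitted effect of over 45% in size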
#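 AMA1 (3D7) with his tag at 25 nM final met compounds first, then biotinylated RON2 peptide at 25 nM; detection used donor plus acceptor beads, 10 µg/mL apiece, read by AlphaScreen after 30 min at room temperature.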
# Pf growth 48h: P. falciparum growth inhibition at 48 hours (one generation); AID 504832; 5.9% of 310,000 active; Potency, µM (highest dose often 28.7 µM), for inactives: at the highest dose activity change, negative = inhibition, most hits filed as inhibitors; P. falciparum luciferase growth in erythrocytes, 48 h; further: potency means the concentration at half of the fitted maximal effect; on the % scale 0 is the no-effect control and ±100 the full control effect
#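 Parasite viability was followed by luminescence of a genomically integrated firefly luciferase. Cultures held 0.1% parasitemia at 2% hematocrit (final), incubated under 5% CO2 at 37 C.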
# Pf growth 96h: P. falciparum growth inhibition at 96 hours; P. falciparum luciferase reporter growth, 96 h; Potency, µM (highest dose often 28.7 µM), for the others: at the highest dose activity change, negative = inhibition, hits mostly inhibitors; 6.9% of 320,000 active; further: potency means the concentration at half of the fitted maximal effect; on the % scale 0 is the no-effect control and ±100 the full control effect
#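 Delayed-death screen, second-generation endpoint: infected erythrocytes, 2% hematocrit, 0.05% parasitemia final; 96 hours at 37 C, 5% CO2; luciferase detection reagent; luminescence decrease equals reduced growth.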
# Cycloheximide cs: counter-screen for Shiga toxin inhibitors: cycloheximide protein synthesis inhibition; max response, %; 12% of 300,000 active; AID 2314; cell reporter, cycloheximide protein synthesis inhibition counterscreen; in the data active means max response mostly above about 13%, no sharp cut-off; inactive means mostly below about 14%; further: read at 38.3 µM for the half of the compounds with a filed dose; 0% is about no effect
# * hit, by the source's call; i = inactive; ? = inconclusive; / = no result shown; + = active, no number. This is a sample that favours compounds with a hit; in the whole collection about 21% have one here. Unless noted, the call rests on the fitted dose curve; in most records, active means well fitted curve in the direction sought with a large enough effect; inconclusive means small, poorly fitted or top-dose-only effect, or another doubt; inactive means no such curve, though single readings can be large; an effect the other way counts as inactive or inconclusive.
SMILES,HCV inh,Shiga inhibitor,AMA1 RON2 block,Pf growth 48h,Pf growth 96h,Cycloheximide cs
CCn1c(O)c(N=Nc2ccc3ccccc3n2)c2ccccc21,?,81*,0%,63%,97%,39*
CSc1cccc(NC(=O)Nc2ccccc2)c1,4%,95,-22%,47%,-2%,34*
COc1ccc(N2CC(C(=O)Nc3cc(C(F)(F)F)ccc3N3CCCC3)CC2=O)c(OC)c1 (centres undefined),?,/,-6%,?,4%,/
COc1cc(CCC(C)=O)ccc1OC(=O)c1c(F)cccc1Cl,11µM*,88*,-7%,485%,445%,39*
COc1cc(OC)cc(-c2c(-c3cccs3)c3cc(-c4ccc(N(C)C)nc4)ccc3n2C)c1,?,/,-13%,?,?,/
O=C(NNC(=O)c1ccc(Cl)c(Cl)c1)c1cccnc1,22%,-14,64%,38%,36%,1
O=C(Nc1cccnc1)c1ccc2ccccc2c1O,8%,39*,5%,65%,0.47µM*,33*
O=C(COC(=O)C12CC3CC(CC(Br)(C3)C1)C2)Nc1c(F)cccc1F,2%,/,-3%,/,/,/
C=CCN(CC=C)S(=O)(=O)c1ccc(NC(=S)NC(=O)C2CC2)cc1,?,-4,16%,?,?,-1
C[C@H](CO)N1C[C@H](C)[C@@H](CN(C)S(=O)(=O)c2ccccc2F)Oc2ncc(Br)cc2C1=O,/,/,-5%,/,/,/
O=C(Nc1nnc([C@@H]2C[C@H](O)[C@@H](CO)O2)s1)c1cccc(C(F)(F)F)c1,/,/,0%,/,/,/
O=C(NCCc1ccccc1)C(=O)c1c(-c2ccccc2)cc2ccccn12,5%,-7,-4%,-18%,?,-3
COc1ccc(NS(=O)(=O)c2cc(NC(=O)Cc3c(F)cccc3Cl)ccc2OC)cc1,13µM*,/,-9%,5.9µM*,?,/
Cc1ccsc1/C=C(\C(=O)c1ccc(OC(C)C)cc1)c1nc2ccccc2o1,?,+,-27%,?,?,122*
Cc1ccc(NC(=O)Nc2ccc3c(c2)CCC3)cc1C,1%,29,-13%,4%,-6%,18
CCN(C[C@H]1N[C@@](CC)(C(=O)OC)[C@H]2C(=O)N(Cc3ccccc3)C(=O)[C@@H]12)S(=O)(=O)c1ccc(C(C)(C)C)cc1,-94%,/,0%,/,/,/
CCc1nc2ccc(C(=O)N3CCN(c4ccccc4)CC3)cn2c1N(CCC(C)C)CCN(C)C,/,/,-3%,/,/,/
N#Cc1ccccc1S(=O)(=O)N1CCN(C(=O)CN(Cc2ccco2)Cc2cccs2)CC1,/,/,7%,/,/,/
COc1ccc(OC)cc1,-5%,/,8%,/,/,/
O=C(O)c1ccc(C(=O)Nc2ccc(F)cc2)cc1,9%,/,3%,31%,-6%,/
CC1=C(C(=O)N(C)C)CC(CC(=O)NCCCCc2ccccc2)C(=O)N1Cc1ccc(C(C)(C)C)cc1 (centres undefined),/,/,-8%,/,/,/
COc1ccc(CNC(=O)c2ccc3c(c2)NC(=O)C(C)S3)cc1 (centres undefined),-11%,37*,2%,4%,-9%,21*
O=C(Cn1ccc([N+](=O)[O-])n1)Nc1nc2ccccc2s1,8%,86*,1%,27%,?,26
CC1=Nc2cc([N+](=O)[O-])ccc2NC(C)(C)C1,?,115*,-12%,?,39%,62*
COC(=O)c1cccnc1Oc1ccccc1,6%,9,-6%,?,0.66µM*,-1
CCOc1ccc(Nc2nc3cc(S(=O)(=O)CC)ccc3o2)cc1,-14%,22,0%,-31%,13µM*,10
CC1(CCC(=O)N2CCCC(Nc3ccc(F)cc3)C2)CC1 (centres undefined),9%,2,7%,8%,?,-2
